Measurements: PubChem BioAssay (NCI)
Values joined by “and” are separate entries in the source; they are usually repeats but may differ in a detail not shown here. Equal values may be shown once. Compounds without any hit were thinned out: in the full panel of roughly 79,000, 15% have a hit. Unmarked numbers belong to inactive results. Active and inactive are the calls of the source. No stated cut-off is given here; in the data, active means growth inhibition above about 70%; inactive means the rest.

experiment: NCI Yeast Anticancer Drug Screen. Data for the mec2-1 strain (AID 157); conditions: S. cerevisiae mec2-1 strain, at 50.0 µM, active compounds read high
Summary of the method: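 Vehicle-treated cultures served as reference for growth inhibition of compound-exposed mec2-1 yeast.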

**Q.** With `COc1cc(C(c2cc3c(cc2O)OCO3)N2CCN(C(c3cc(OC)c(OC)c(OC)c3)c3cc4c(cc3O)OCO4)CC2)cc(OC)c1OC` (centres undefined) as the compound, how does the growth inhibition read?
**A.** 32.9%

**Q.** With `Cc1cc(N)c(C)c2c1[nH]c1ccc(Br)cc12` as the compound, how does the growth inhibition read?
**A.** 42.1%

**Q.** Which growth inhibition does the source give for `COc1ccc(C2c3cc4c(cc3OC(O)(CO)C2C(=O)O)OCO4)cc1` (centres undefined) (tested in a mixture with another compound) here?
**A.** 81.3% (active)

**Q.** Which growth inhibition does the source give for `CC(=O)OC1COC(SC(=N)N)C(OC(C)=O)C1OC(C)=O` (centres undefined) here?
**A.** 15.8% and 17.9% and -1.25%

**Q.** Which growth inhibition does the source give for `CCCCCC(/C=N/Nc1nc(C)cc(=O)[nH]1)=C\c1ccccc1` here?
**A.** 30.8%

**Q.** For `NCC(=O)NC(CO)C(=O)O` (centres undefined), which growth inhibition is on record?
**A.** -10.5% and -5.1% and -4.35%

**Q.** With `O=C1/C(=C/c2ccc([N+](=O)[O-])cc2)CNC/C1=C\c1ccc([N+](=O)[O-])cc1` as the compound, how does the growth inhibition read?
**A.** 87.5% (active)

**Q.** With `CC(c1ccc2cccc(F)c2c1)c1ccccc1C(=O)O` (centres undefined) as the compound, how does the growth inhibition read?
**A.** 96% (active)

**Q.** For `OC(c1ccccc1)C(O)c1ccccc1` (centres undefined), which growth inhibition is on record?
**A.** -4.45% and -6.3% and 14.8%

**Q.** For `CN(NC(=O)CC(=O)NN(C)C(=S)c1ccccc1)C(=S)c1ccccc1`, which growth inhibition is on record?
**A.** 80% (active)

**Q.** With `O=c1nc(N2CCCC2)nc(N2CCCC2)s1` as the compound, how does the growth inhibition read?
**A.** 0.8%

**Q.** Which growth inhibition does the source give for `CC(=O)SC1C(=O)N(C)C(SC(C)=O)C(=O)N1C` (centres undefined) here?
**A.** 97% (active)

**Q.** For `CCN(CC)CC(O)c1ccnc2c(O)cccc12` (centres undefined), which growth inhibition is on record?
**A.** 20.6%

**Q.** For `Nc1ccc(S(=O)(=O)O)c2ccccc12`, which growth inhibition is on record?
**A.** -18.1% and 3.25% and 3.85%
